Test results as given in PubChem BioAssay AID1159580 (chemical genetic matrix, 2015).
“And” between values parts separate entries of the source, which are not always exact repeats. Equal values may be shown once. Among all 5,500 compounds or so, about 2,000 (36%) were called active. About 18% were inconclusive and are not listed. No stated cut-off is given here; in the data, active means normalized growth mostly below about 0.91 (no sharp cut-off); inconclusive means no clear call, values can overlap the other calls; inactive means mostly above about 0.92. This is one part of the list.

Test: chemical genetic growth profiling, strain panel (AID 1159580);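 further: tested at 20 µM; growth read once vehicle control cultures reached saturation at 30 °C; 1 = growth at the plate median or of vehicle wells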
Details: growth OD
[1] = S. cerevisiae deletion strains, locus YBR021W, strain FUR4, stronger effect = lower value
[2] = S. cerevisiae deletion strains, locus YBR229C, strain ROT2, stronger effect = lower value
[3] = S. cerevisiae deletion strains, locus YCL029C, strain bik1, stronger effect = lower value
[4] = S. cerevisiae deletion strains, locus YDL035C, strain GPR1, stronger effect = lower value
[5] = S. cerevisiae deletion strains, locus YDL074C, strain BRE1, stronger effect = lower value
[6] = S. cerevisiae deletion strains, locus YDL101C, strain DUN1, stronger effect = lower value
[7] = S. cerevisiae deletion strains, locus YDL185W, strain tfp1, stronger effect = lower value
[8] = S. cerevisiae deletion strains, locus YDL192W, strain arf1, stronger effect = lower value
[9] = S. cerevisiae deletion strains, locus YDR101C, strain arx1, stronger effect = lower value
[10] = S. cerevisiae deletion strains, locus YDR162C, strain NBP2, stronger effect = lower value
[11] = S. cerevisiae deletion strains, locus YDR318W, strain mcm21, stronger effect = lower value
[12] = S. cerevisiae deletion strains, locus YDR388W, stronger effect = lower value
[13] = S. cerevisiae deletion strains, locus YDR502C, strain sam2, stronger effect = lower value
[14] = S. cerevisiae deletion strains, locus YEL061C, strain CIN8, stronger effect = lower value
[15] = S. cerevisiae deletion strains, locus YER110C, stronger effect = lower value
[16] = S. cerevisiae deletion strains, locus YER155C, strain BEM2, stronger effect = lower value
[17] = S. cerevisiae deletion strains, locus YER167W, strain BCK2, stronger effect = lower value
[18] = S. cerevisiae deletion strains, locus YGL078C, strain dbp3, stronger effect = lower value
[19] = S. cerevisiae deletion strains, locus YGL086W, strain mad1, stronger effect = lower value
[20] = S. cerevisiae deletion strains, locus YGL248W, strain PDE1, stronger effect = lower value
[21] = S. cerevisiae deletion strains, locus YGR078C, strain PAC10, stronger effect = lower value
[22] = S. cerevisiae deletion strains, locus YGR135W, strain pre9, stronger effect = lower value
[23] = S. cerevisiae deletion strains, locus YGR229C, strain SMI1, stronger effect = lower value
[24] = S. cerevisiae deletion strains, locus YGR252W, strain gcn5, stronger effect = lower value
[25] = S. cerevisiae deletion strains, locus YHR030C, strain SLT2, stronger effect = lower value
[26] = S. cerevisiae deletion strains, locus YHR079C, strain IRE1 (second series), stronger effect = lower value
[27] = S. cerevisiae deletion strains, locus YHR094C, strain hxt1, stronger effect = lower value
[28] = S. cerevisiae deletion strains, locus YHR129C, strain ARP1, stronger effect = lower value
[29] = S. cerevisiae deletion strains, locus YHR200W, strain rpn10, stronger effect = lower value
[30] = S. cerevisiae deletion strains, locus YIL066C, strain RNR3, stronger effect = lower value
[31] = S. cerevisiae deletion strains, locus YIL073C, strain SPO22, stronger effect = lower value
[32] = S. cerevisiae deletion strains, locus YIL125W, strain kgd1, stronger effect = lower value
[33] = S. cerevisiae deletion strains, locus YIR030C, strain dcg1, stronger effect = lower value
[34] = S. cerevisiae deletion strains, locus YJL095W, strain BCK1, stronger effect = lower value
[35] = S. cerevisiae deletion strains, locus YJL134W, strain LCB3, stronger effect = lower value
[36] = S. cerevisiae deletion strains, locus YJL168C, strain set2, stronger effect = lower value
[37] = S. cerevisiae deletion strains, locus YJL187C, strain SWE1 (second series), stronger effect = lower value
[38] = S. cerevisiae deletion strains, locus YJR043C, strain POL32, stronger effect = lower value
[39] = S. cerevisiae deletion strains, locus YKL009W, strain mrt4, stronger effect = lower value
[40] = S. cerevisiae deletion strains, locus YKL068W, stronger effect = lower value
[41] = S. cerevisiae deletion strains, locus YKL085W, strain MDH1 (second series), stronger effect = lower value
[42] = S. cerevisiae deletion strains, locus YKL085W, strain MDH1, stronger effect = lower value
[43] = S. cerevisiae deletion strains, locus YKR001C, strain vps1, stronger effect = lower value
[44] = S. cerevisiae deletion strains, locus YLR039C, strain RIC1, stronger effect = lower value
[45] = S. cerevisiae deletion strains, locus YLR058C, strain SHM2, stronger effect = lower value
[46] = S. cerevisiae deletion strains, locus YLR102C, strain apc9, stronger effect = lower value
[47] = S. cerevisiae deletion strains, locus YLR268W, strain sec22, stronger effect = lower value
[48] = S. cerevisiae deletion strains, locus YLR330W, strain CHS5, stronger effect = lower value
[49] = S. cerevisiae deletion strains, locus YLR371W, strain rom2, stronger effect = lower value
[50] = S. cerevisiae deletion strains, locus YLR418C, strain cdc73, stronger effect = lower value
[51] = S. cerevisiae deletion strains, locus YML016C, strain PPZ1, stronger effect = lower value
[52] = S. cerevisiae deletion strains, locus YML032C, strain rad52, stronger effect = lower value
[53] = S. cerevisiae deletion strains, locus YML124C, strain tub3, stronger effect = lower value
[54] = S. cerevisiae deletion strains, locus YMR078C, strain ctf18, stronger effect = lower value
[55] = S. cerevisiae deletion strains, locus YMR223W, strain ubp8, stronger effect = lower value
[56] = S. cerevisiae deletion strains, locus YMR307W, strain GAS1, stronger effect = lower value
[57] = S. cerevisiae deletion strains, locus YNL067W, strain RPL9B, stronger effect = lower value
[58] = S. cerevisiae deletion strains, locus YNL153C, strain GIM3, stronger effect = lower value
[59] = S. cerevisiae deletion strains, locus YNL233W, strain BNI4, stronger effect = lower value
[60] = S. cerevisiae deletion strains, locus YNL250W, strain rad50, stronger effect = lower value
[61] = S. cerevisiae deletion strains, locus YNL271C, strain bni1, stronger effect = lower value
[62] = S. cerevisiae deletion strains, locus YNL298W, strain CLA4, stronger effect = lower value
[63] = S. cerevisiae deletion strains, locus YNL307C, strain MCK1, stronger effect = lower value
[64] = S. cerevisiae deletion strains, locus YNR052C, strain pop2, stronger effect = lower value
[65] = S. cerevisiae deletion strains, locus YOL012C, strain htz1
[66] = S. cerevisiae deletion strains, locus YOL147C, strain pex11, stronger effect = lower value
[67] = S. cerevisiae deletion strains, locus YOR061W, strain CKA2, stronger effect = lower value
[68] = S. cerevisiae deletion strains, locus YOR069W, strain VPS5, stronger effect = lower value
[69] = S. cerevisiae deletion strains, locus YOR136W, strain idh2, stronger effect = lower value
[70] = S. cerevisiae deletion strains, locus YOR144C, strain elg1, stronger effect = lower value
[71] = S. cerevisiae deletion strains, locus YOR184W, strain ser1, stronger effect = lower value
[72] = S. cerevisiae deletion strains, locus YOR316C, strain cot1, stronger effect = lower value
[73] = S. cerevisiae deletion strains, locus YPL241C, strain CIN2, stronger effect = lower value
[74] = S. cerevisiae deletion strains, locus YPR119W, strain clb2, stronger effect = lower value
[75] = S. cerevisiae deletion strains, locus YPR141C, strain kar3, stronger effect = lower value
[76] = S. cerevisiae deletion strains, locus YPR163C, strain tif3, stronger effect = lower value
[77] = S. cerevisiae deletion strains, locus YPR167C, strain met16, stronger effect = lower value
[78] = S. cerevisiae deletion strains, strain wtn01, stronger effect = lower value
[79] = S. cerevisiae strains, strain wild type, stronger effect = lower value

Measured: normalized growth

Cc1cc(O)c(C)c2c1C(=O)Oc1c(C)c(O)c(C(=O)O)c(C)c1O2
inactive: S. cerevisiae deletion strains, locus YAL013W, strain DEP1, stronger effect = lower value 0.997 | [1] 0.966 | [2] 0.993 | [3] 0.973 | [4] 0.998 | [5] 1 | [6] 0.988 | S. cerevisiae deletion strains, locus YDL134C, strain PPH21, stronger effect = lower value 0.98 | [7] 0.989 | [8] 0.983 | [9] 0.974 | S. cerevisiae deletion strains, locus YDR150W, strain NUM1, stronger effect = lower value 0.999 | [10] 1.02 | [11] 0.971 | [12] 0.98 | [13] 0.982 | [14] 1 | [15] 0.978 | [16] 0.991 | [17] 0.994 | [18] 0.968 | [19] 0.977 | [20] 0.989 | [21] 1.01 | [22] 1 | [23] 1.01 | [24] 0.961 | [25] 0.989 | [26] 0.982 | [27] 0.979 | [28] 0.997 | [29] 0.978 | [30] 0.988 | [31] 0.999 | [32] 0.983 | [33] 0.991 | [34] 1.01 | [35] 0.989 | [36] 0.974 | [37] 0.988 | [38] 1.01 | S. cerevisiae deletion strains, locus YJR075W, strain HOC1, stronger effect = lower value 1.01 | [39] 0.964 | [40] 0.985 | [41] 0.992 | [42] 0.992 | S. cerevisiae deletion strains, locus YKL190W, strain CNB1, stronger effect = lower value 1 | [43] 0.982 | [44] 1.01 | [45] 0.997 | [46] 0.988 | S. cerevisiae deletion strains, locus YLR262C, strain YPT6, stronger effect = lower value 1 | [47] 0.99 | [48] 0.998 | S. cerevisiae deletion strains, locus YLR342W, strain FKS1 (second series), stronger effect = lower value 0.983 | [49] 0.976 | [50] 0.974 | [51] 0.99 | [52] 0.965 | [53] 0.991 | [54] 0.973 | [55] 0.966 | S. cerevisiae deletion strains, locus YMR263W, strain SAP30, stronger effect = lower value 1 | [56] 0.976 | [57] 1 | S. cerevisiae deletion strains, locus YNL128W, strain TEP1, stronger effect = lower value 0.998 | [58] 1 | [59] 0.997 | [60] 0.972 | [61] 0.966 | [62] 0.967 | [63] 0.972 | S. cerevisiae deletion strains, locus YNL322C, strain KRE1, stronger effect = lower value 1 | [64] 0.967 | S. cerevisiae deletion strains, locus YOL006C, strain TOP1, stronger effect = lower value 0.986 | [65] 0.731 | [66] 0.988 | [67] 0.99 | [68] 0.99 | [69] 0.979 | [70] 0.985 | [71] 0.942 | [72] 0.977 | S. cerevisiae deletion strains, locus YPL055C, strain LGE1, stronger effect = lower value 1.04 | [73] 0.972 | [74] 0.979 | [75] 0.972 | [76] 0.983 | [77] 0.985 | [78] 0.98 | [79] 1

Cc1cc(O)c(C=O)c2c1C(=O)Oc1c(C)c(O)c3c(c1O2)C(O)OC3=O (stereo unspecified)
inactive: [1] 1.03 | [2] 1 | [3] 0.981 | [4] 0.944 | [5] 0.956 | [6] 0.955 | [7] 0.954 | [8] 0.992 | [9] 0.994 | [10] 0.948 | [11] 0.98 | [12] 0.98 | [13] 0.974 | [14] 0.975 | [15] 0.971 | [16] 1.02 | [17] 0.993 | [18] 0.989 | [19] 0.966 | [20] 1 | [21] 0.988 | [22] 0.951 | [23] 1.03 | [24] 1.02 | [25] 0.984 and 0.994 | [26] 0.97 | S. cerevisiae deletion strains, locus YHR079C, strain IRE1, stronger effect = lower value 0.983 | [27] 0.971 | [28] 0.963 | [29] 0.983 | [30] 0.962 | [31] 0.831 | [32] 0.974 | [33] 0.995 | [34] 1.02 and 0.991 | [35] 0.986 | [36] 0.969 | [37] 0.88 | [38] 0.973 | S. cerevisiae deletion strains, locus YJR066W, strain TOR1, stronger effect = lower value 0.965 | [39] 0.933 | [40] 0.98 | [41] 0.974 | [42] 0.974 | [43] 1.01 | [44] 0.996 | [45] 0.937 | [46] 0.986 | S. cerevisiae deletion strains, locus YLR113W, strain HOG1, stronger effect = lower value 0.984 | [47] 0.965 | [48] 0.99 | [49] 0.948 | [50] 0.999 | [51] 0.957 | [52] 0.995 | [53] 0.975 | [54] 0.959 | [55] 0.966 | [56] 1.14 | [57] 0.981 | [58] 0.959 | S. cerevisiae deletion strains, locus YNL183C, strain NPR1, stronger effect = lower value 0.944 | [59] 1.03 | [60] 0.963 | [61] 0.946 | [62] 0.986 | [63] 0.978 | [64] 0.955 | [65] 0.674 | [66] 0.97 | [67] 0.963 | [68] 0.982 | [69] 0.985 | [70] 0.974 | [71] 1.01 | S. cerevisiae deletion strains, locus YOR231W, strain MKK1, stronger effect = lower value 0.982 | [72] 0.984 | [73] 0.994 | S. cerevisiae deletion strains, locus YPL256C, strain CLN2, stronger effect = lower value 0.928 | [74] 0.979 | [75] 0.969 | [76] 0.993 | [77] 0.983 | [78] 0.963 | [79] 0.907
